IDE cell inh – inhibits human insulin-degrading enzyme in HEK cells; FAbetaB cleavage, fluorescence polarization; P14735; inhibition, % at 5.59 µM; 0.41% of 320,000 active;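 active = percent inhibition above the average of all tested compounds plus 3 SD, set per screening campaign, cut at about 16% in these data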;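 also: IDE supplied by intact live HEK cells; FP after avidin binding of uncleaved biotin substrate so inhibition keeps polarization high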
Target sequence (P14735 whole entry, looked up): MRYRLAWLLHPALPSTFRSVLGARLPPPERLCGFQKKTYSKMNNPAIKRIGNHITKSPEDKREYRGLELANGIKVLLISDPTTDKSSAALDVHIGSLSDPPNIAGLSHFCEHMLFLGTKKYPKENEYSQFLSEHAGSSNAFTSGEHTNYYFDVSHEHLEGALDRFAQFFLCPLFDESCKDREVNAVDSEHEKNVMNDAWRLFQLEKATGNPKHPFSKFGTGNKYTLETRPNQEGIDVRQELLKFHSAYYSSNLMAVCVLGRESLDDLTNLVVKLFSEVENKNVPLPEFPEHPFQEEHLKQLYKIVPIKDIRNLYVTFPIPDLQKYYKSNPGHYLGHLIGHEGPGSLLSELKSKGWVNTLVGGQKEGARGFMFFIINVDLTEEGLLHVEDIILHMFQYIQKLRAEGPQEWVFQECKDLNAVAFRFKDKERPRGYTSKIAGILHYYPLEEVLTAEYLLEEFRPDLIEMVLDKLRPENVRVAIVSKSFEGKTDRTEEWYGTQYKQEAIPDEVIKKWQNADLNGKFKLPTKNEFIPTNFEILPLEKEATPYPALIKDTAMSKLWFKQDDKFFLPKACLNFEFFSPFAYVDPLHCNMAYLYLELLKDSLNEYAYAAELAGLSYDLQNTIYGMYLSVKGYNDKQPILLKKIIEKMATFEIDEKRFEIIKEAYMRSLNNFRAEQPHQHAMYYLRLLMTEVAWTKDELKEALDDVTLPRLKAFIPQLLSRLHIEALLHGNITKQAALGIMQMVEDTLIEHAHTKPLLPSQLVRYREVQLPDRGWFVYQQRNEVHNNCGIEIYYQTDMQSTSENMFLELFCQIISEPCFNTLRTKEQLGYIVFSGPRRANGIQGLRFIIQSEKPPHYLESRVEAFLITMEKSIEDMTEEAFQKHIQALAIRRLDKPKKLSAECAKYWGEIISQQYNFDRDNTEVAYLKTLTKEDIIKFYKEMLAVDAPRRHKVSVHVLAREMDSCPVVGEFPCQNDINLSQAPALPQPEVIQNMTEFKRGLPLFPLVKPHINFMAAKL
CaV13 ICDI inh – Disruptors of the CACNA1D IQ motif to Ca2+-dependent inactivation inhibitor domain association, primary screening, Förster resonance energy transfer in intact living …; AID 743397; 0.098% of 340,000 active; inhibition, % at 12.3 µM; HEK cells, CFP/YFP FRET ICDI-IQ, plate reader, 10 min; percent FRET-ratio fall versus neutral wells;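 active = mean replicate inhibition of at least 30% and at least 1% of replicates passing that level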
ALR H2O2 inh – human ALR oxidase inhibition via reduced H2O2; P55789; purified ALR, DTT oxidation, H2O2 HRP-luminol luminescence; inhibition, % (no concentration beside the values); 3.8% of 290,000 active;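 active = mean replicate inhibition above about 79%, with every replicate also reaching it, limit read from the data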
PolyA inhibitor – yeast polyadenylation inhibition. 0.02% of 300,000 active. activity score, % at 12 µM. AID 1875. S. cerevisiae SKY197-pL101 polyadenylation reporter, beta-gal luminescence; efflux-impaired pdr1/pdr3 knockout yeast; score 100 = 6 SD above DMSO;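 active = lowest replicate activity score at least 50, where 100 means six control SD above control mean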;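 also: yeast exposed to compound for 9 h at 30 °C; higher score means more reporter readthrough which indicates perturbed polyadenylation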
IDE cell activ – IDE (human) activation, cell-based; HEK cells, FAbeta-B cleavage, fluorescence polarization; 0% vehicle, 100% cell-free pure enzyme wells; activation, % at 5.96 µM; 0.073% of 340,000 active;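 active = activation above the mean of all tested compounds plus 3 SD, set per screening campaign, cut at about 17% in these data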
PfM18AAP inh – PfM18AAP enzyme inhibition; inhibition, % at 7.35 µM; 1.2% of 290,000 active; AID 1822; recombinant PfM18AAP, H-Glu-NHMec fluorogenic cleavage;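 active = inhibition above the campaign mean inhibition over all tested compounds plus 3 SD, cut at about 28% in these data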
Hits are given with their value; – = inactive; · = not tested or not shown. A selection: hits, their analogues and other compounds. The true share with any hit is near 4.1%.

SMILES	IDE cell inh	CaV13 ICDI inh	ALR H2O2 inh	PolyA inhibitor	IDE cell activ	PfM18AAP inh
CCOC(=O)C1=C(O)/C(=C/c2ccc(C)o2)SC1=NC(=O)c1ccccc1C	·	·	·	·	·	–
Fc1ccc(CSc2nnc(-c3cnccn3)n2Cc2ccco2)cc1	–	–	87	–	–	–
CCCCc1ccc(NC(=S)NCC2CCCO2)cc1 (stereo unspecified)	–	–	·	–	–	–
Cc1cc(C)n2nc(NCc3cccc(Br)c3)nc2n1	–	–	–	–	–	–
CC(=O)Nc1ccc(S(=O)(=O)NCC2CCC(C(=O)NC(C)c3ccc4c(c3)OCCO4)CC2)cc1 (stereo unspecified)	–	·	–	–	·	–
CCS(=O)(=O)Nc1ccccc1C(N)=O	–	–	–	–	–	–
Nn1c(=S)[nH]nc(Cc2ccc(O)cc2)c1=O	–	–	80	–	–	–
Cc1noc(C)c1C(=O)N1CCCC(Nc2ccc(C(C)C)cc2)C1 (stereo unspecified)	–	–	98	–	–	–
C/C(=N\NC(=O)CCc1ccc(S(=O)(=O)N2CCOCC2)cc1)c1ccccc1Cl	–	–	98	–	–	–
O=C1c2ccccc2C(Nc2ccccc2)N1Cc1ccc2c(c1)OCO2 (stereo unspecified)	–	–	–	–	–	–
O=C(NCC(=O)N1CCN(c2ccccc2O)CC1)c1ccc(Br)o1	–	–	98.7	–	–	·
C[C@H]1COc2cc(N3CCCC3)ccc2S(=O)(=O)N1	·	–	·	·	·	·
COc1ccc(/C=C/C(=O)c2ccc(OC)cc2OC)cc1	–	·	94.2	–	–	–
C=CCSC1=N/C(=C\c2ccc3c(c2)OCO3)C(=O)S1	–	·	–	–	–	–
CN(C)c1ccc(C(=S)N2CCCCCC2)cc1	–	–	98	–	–	–
COc1ccc(S(=O)(=O)NNC(=O)C2CC(c3cccnc3)=NO2)cc1 (stereo unspecified)	–	–	–	·	–	–
O=C(c1ccco1)N(Cc1cccnc1)C(c1ccccc1)c1nc2ccccc2[nH]1 (stereo unspecified)	·	–	·	·	·	·
CC1=C/C(=N\OS(=O)(=O)c2ccccc2)C(C(C)C)=CC1=O	–	·	98	·	–	–
O=C(CSc1nc2ccccc2[nH]1)Nc1c(F)c(F)c(F)c(F)c1F	–	–	–	–	–	–
Nc1cccc(C(=O)O)c1	–	–	·	–	–	–
COc1ccc(Br)cc1/C=N/Nc1cccc(C(=O)O)c1	–	–	·	–	–	–
COc1ccc(-c2csc(NC(=O)CSc3nnnn3C)n2)cc1OC	–	–	98	–	–	·
CCOc1ccc(NC(=O)CN(C)C(=O)c2ccc(=O)[nH]c2)cc1OCC	·	·	–	–	–	–
COc1cc(/C=C2/C(=O)c3cccc([N+](=O)[O-])c3C2=O)c(Br)cc1O	–	–	·	·	–	29.7
C(=N\Nc1ncnc2ccccc12)/c1ccccc1	–	–	97.3	–	–	–
SMILES	IDE cell inh	CaV13 ICDI inh	ALR H2O2 inh	PolyA inhibitor	IDE cell activ	PfM18AAP inh
CCC1(C)N=C(N)Nc2nc3cc(C)c(C)cc3n21 (stereo unspecified)	–	–	99	–	–	–
COc1cc(C2C(C#N)=C(N)Oc3c2oc(CO)cc3=O)ccc1OC(C)C (stereo unspecified)	–	–	84.9	–	–	–
COc1ccc(O)c(/C=N/NC(=S)Nc2cccc(S(=O)(=O)N(C)C)c2)c1	–	–	–	–	–	–
Nc1ccc(N=Nc2ccccc2O)c(N)c1	–	–	83	–	·	·
CCn1c(C)nc2cc(C(=O)NNC(=O)Nc3cccc(Cl)c3)ccc21	–	–	–	–	·	30.7
CC(C)(C)OC(=O)N1CCN(C(=O)[C@H](Cc2ccc(O)cc2)n2cc(CCO)nn2)CC1	–	–	–	–	–	–
COc1ccc(CC(=O)N(C)c2ccccc2)cc1S(=O)(=O)N1CCOCC1	·	–	·	·	·	·
O=C(CCc1ccccc1)NC(c1cccs1)c1cc(Cl)c2cccnc2c1O (stereo unspecified)	·	–	·	–	–	–
Cc1ccc(S(=O)(=O)NCC2CCC(C(=O)NCCCN3CCC(C)CC3)CC2)cc1 (stereo unspecified)	·	–	·	·	·	·
O=C(NCc1cccc(F)c1)c1cccc2c1C(=O)c1ccc(N3CCC(Cc4ccccc4)CC3)cc1S2(=O)=O	–	·	–	·	–	·
CC1CCCN(C(=S)Nc2ccc(Nc3ccccc3)cc2)C1 (stereo unspecified)	–	–	99.3	–	·	–
CCOc1cc(/C=C/c2ccc3cccc([N+](=O)[O-])c3n2)ccc1O	–	–	94	–	–	–
COc1ccc(S(=O)(=O)Cc2ccc(C(=O)N3CCN(c4ccc(Cl)cc4)CC3)o2)cc1	–	–	85.5	–	–	–
O=C(NCC(=O)N1CCCCCCC1)c1ccc(Br)o1	–	–	–	–	–	·
CCOC(=O)Cc1csc(NC(=O)CSc2nc(=O)[nH]c3c2CCCC3)n1	–	–	96	–	–	·
O=C(Nc1ccccc1N1CCCC1)c1ccccc1Cl	–	–	98.5	–	–	–
COC(=O)C1=C(C)N(C)C(=NCc2ccccc2C(F)(F)F)NC1c1ccc(Cl)cc1 (stereo unspecified)	·	–	·	·	·	·
Cc1c(C#N)c(O)n(CCO)c(=O)c1N=Nc1ccccc1	–	–	·	–	–	–
Cc1cccn2c(=O)c3cc(C(=O)NCC4CCCO4)c(=N)n(CC4CCCO4)c3nc12 (stereo unspecified)	–	58.3	–	–	–	–
COC(=O)N/N=C/c1sc(N2CCCCC2)nc1-c1cccs1	–	–	98.4	–	–	–
CC(Oc1ccccc1)C(=O)Nc1ccccc1O (stereo unspecified)	–	–	89.9	–	–	–
O=C(c1cnc(Cc2c[nH]c3ccccc23)c(I)c1)N1CCOCC1	·	–	·	·	·	·
COc1cccc(/C=N/n2c(-c3n[nH]c4c3CCC4)n[nH]c2=S)c1O	–	–	97.0	–	–	–
COc1cc(/C=N/NC(=O)c2cccc(S(=O)(=O)N3CCCC3)c2)ccc1O	–	–	99	–	–	·
CC1CCN(C(=O)c2ccc3c(Cl)c4c(nc3c2)CCCC4)CC1	–	–	–	–	–	–
COc1ccccc1OCC(=O)N(Cc1nnc(-c2ccccc2Cl)o1)C1CC1	–	–	–	–	–	·
O[C@H]1CN(CC2CCCCC2)[C@@H](c2ccccc2)C[C@@H]1n1cc(C2CC2)nn1	·	–	·	·	·	·
